Molecules are shown by their SMILES. Among all 1,000 compounds or so, about 700 (70%) were called active. So high a share suggests a set chosen from earlier hits. Not all results are given here. Values without a mark were called inactive. No stated cut-off is given here; in the data, active means inhibition above about 50%; inactive means the rest.

This assay is described as follows: CASP1-PYCARD signaling inhibition in yeast, confirmatory test, counterassay for NLRP3 inhibitor program, one-dose (AID 488784). As to conditions: yeast expressing Caspase-1-ASC, luminescence counter screen; at 10 µM; stronger effect = higher value. In general terms: The purpose of a counterscreen is to sort out artefacts and off-target activity.
`CCCN(CC1CC1)C(=S)NC(=O)c1ccccc1Br`: the inhibition is 53.1% (active).
Under `O=C(Nc1ccc(Oc2ccccc2)cc1)c1ccco1` stands 45.2%; under `CCc1cc(C(=O)Nc2nnc(C3CC3)s2)sc1C`, 55.5% (active); under `O=C1CSC(=S)N1c1ccc(O)cc1`, 79.7% (active).
For the molecule `Nc1c(-c2cccc(Cl)c2)cnn1-c1cccc([N+](=O)[O-])c1`, the inhibition is 53% (active).
Then `COc1ccccc1OCc1nc2ccccc2s1`, with 48.7%; and `CC(=NCc1ccc2c(c1)OCO2)C1=C(O)c2ccccc2C1=O`, with 60.2% (active); and `CC(C)C(=O)N1CCN(CCN=CC2=C(O)CC(c3ccco3)CC2=O)CC1` (stereo unspecified), with 55.2% (active).
Under `Cc1cc(C)c(/C=C2\C(=O)Nc3ccccc32)[nH]1` stands 40.2%.
Under `O=C(Oc1c(-c2ccco2)oc2ccccc2c1=O)c1cccnc1` stands 58.5% (active).
Turning to `COc1ccccc1C(=O)Nc1ccc(NC(=O)c2ccco2)c(C)c1`, the inhibition was 47.5%.
Consider `O=C(NCc1ccc2c(c1)OCO2)c1c(O)nc2sccn2c1=O`, for which the inhibition was 36.7%.
Then `Cc1ccc2cccc(S(=O)(=O)N3CCN(c4ccccc4F)CC3)c2n1`, with 52.6% (active); and `Cc1c(C(=O)N2CCCc3ccccc32)oc2ccccc12`, with 49.6%; and `O=[N+]([O-])/C=C/c1ccc2c(ccn2Cc2ccccc2)c1`, with 99.7% (active).
Take `Cc1ccc(OCc2nc3ccccc3n2C)cc1`: the inhibition is 76.5% (active).
In the case of `Cc1ccc(O)c(NC(=O)c2cc(-c3ccco3)on2)c1`, the inhibition was 61.9% (active).
Take `O=C(CSc1ncnc2c1oc1ccccc12)NC1CCCC1`: the inhibition is 39.4%.
Take `CC(=O)[C@@]12O[C@@H]1C[C@H]1[C@@H]3CC[C@H]4C[C@@H](O)CC[C@]4(C)[C@H]3CC[C@@]12C`: the inhibition was 53% (active).
`Cc1ccnc(Nc2nc3ccccc3s2)n1`: the inhibition was 21.8%.
Then `CCN(CC)c1ccc(/C=N/Nc2nc(C)cc(C)n2)c(O)c1`, with 55% (active); and `O=C(COc1ccccc1F)Nc1nc(-c2ccccn2)cs1`, with 65% (active).
Under `O=C(Nc1ccccc1Cl)/C(Cl)=C(\Cl)S(=O)c1ccccc1` (stereo unspecified) stands 98.8% (active); under `O=C(CC(O)(C(F)(F)F)C(F)(F)F)Nc1ccc(Cl)c(Cl)c1`, 99.2% (active); under `CCSc1nc2sc3c(c2c(=O)n1-c1ccc(C)cc1)CCN(C)C3`, 33.2%.
With `O=[N+]([O-])c1c(NCCO)cc(Sc2nc3ccccc3s2)c2nonc12`, the inhibition was 65.5% (active).
As for `Cn1c(=NC(=O)c2ccco2)sc2cccc(F)c21`, the inhibition was 25%.
Consider `O=C(CSc1ccc(-c2ccc(-n3cccn3)cc2)nn1)Nc1ccc([N+](=O)[O-])cc1`, for which the inhibition is 11.2%.
Under `Cc1cc(C(=O)COc2ccc(Br)cc2F)c(C)n1C1CC1` stands 60.1% (active).
Turning to `CCOC(=O)c1c(C)[nH]c(C(=O)COc2ccc3c(c2)OCO3)c1C`, the inhibition is 66.8% (active).
On to `CN=C1C=C/C(=N/N=c2\ccn(O)cc2C)C=C1C`, for which the inhibition is 53.3% (active).
Then `CC(C)n1c(COc2ccccc2)nc2ccccc21`, with 59.4% (active).
As for `Fc1ccccc1-c1cc2cc3c(cc2cn1)OCO3`, the inhibition is 51% (active).
Under `CCc1noc(C)c1C(=O)Nc1nc2ccc(OC)cc2s1` stands 76.8% (active); under `C[C@@H]1C[C@@H]2O[C@H]2/C=C\C=C\C(=O)Cc2c(Cl)c(O)cc(O)c2C(=O)O1`, 48.6%.
Under `Oc1ccc(Br)cc1/C=N/Nc1ccccn1` stands 37.1%; under `Cn1c(=O)c(C(=O)Nc2ncccn2)c(O)c2ccccc21`, 49.2%.
In the case of `COc1cc(N2C(=O)CSC2=S)cc(OC)c1OC`, the inhibition is 45.7%.
Under `O=C(Nc1ccc2oc(-c3ccccc3F)nc2c1)c1ccco1` stands 72.2% (active).
Then `Cc1cc(C)nc(NC(=O)Nc2ccccc2C(F)(F)F)n1`, with 55.5% (active); and `Cc1ccc(-c2nn(C(C)(C)C)c3ncnc(N)c23)cc1`, with 96.3% (active); and `Oc1c(Cl)cc(Cl)c(Cl)c1Cc1c(O)c(Cl)cc(Cl)c1Cl`, with 99.3% (active).
Under `CC1(C)CCSC(/C=C/c2ccccc2)=N1` stands 91.5% (active).
With `O=[N+]([O-])c1cccc(/C=N/Nc2ncc(Br)cn2)c1`, the inhibition was 62.5% (active).
Consider `CC(C)Sc1ncnc2c1cnn2-c1ccccc1`, for which the inhibition is 40.6%.
Under `CCCNc1ncnc2sc(C)c(C)c12` stands 50.8% (active).
Then `Cc1ccc(CSc2nsc(C)c2C#N)cc1`, with 60% (active); and `CN(C)c1ccnc2sc(C(=O)c3ccccc3)c(N)c12`, with 70.2% (active); and `Cc1ccc(OCc2nc(C#N)c(N3CCCC3)o2)cc1`, with 71.8% (active).
As to `N#Cc1nc(Cc2ccccc2)oc1NCCc1ccccc1`, the inhibition is 56.8% (active).
Take `Cc1cccc(NC(=S)NC(=O)c2ccc(Br)o2)c1`: the inhibition is 76.2% (active).

A word on the inhibition: it is the share of the control response that was lost under treatment.
